Consider 40 molecules from PubChem BioAssay (NCATS).

Results filed as inconclusive are left out. The source made the active and inactive calls. Calls follow the shape of the dose curve; as a rule, active = well fitted inhibition curve with a large enough effect; inconclusive = small, poorly fitted or top-dose-only effect; inactive = flat fitted curve, though single readings scatter.
Potency is read from the fitted curve at half-maximal effect.

Chain of Tyrosyl-DNA phosphodiesterase 1 (Homo sapiens) (Q9NUW8 whole entry, looked up): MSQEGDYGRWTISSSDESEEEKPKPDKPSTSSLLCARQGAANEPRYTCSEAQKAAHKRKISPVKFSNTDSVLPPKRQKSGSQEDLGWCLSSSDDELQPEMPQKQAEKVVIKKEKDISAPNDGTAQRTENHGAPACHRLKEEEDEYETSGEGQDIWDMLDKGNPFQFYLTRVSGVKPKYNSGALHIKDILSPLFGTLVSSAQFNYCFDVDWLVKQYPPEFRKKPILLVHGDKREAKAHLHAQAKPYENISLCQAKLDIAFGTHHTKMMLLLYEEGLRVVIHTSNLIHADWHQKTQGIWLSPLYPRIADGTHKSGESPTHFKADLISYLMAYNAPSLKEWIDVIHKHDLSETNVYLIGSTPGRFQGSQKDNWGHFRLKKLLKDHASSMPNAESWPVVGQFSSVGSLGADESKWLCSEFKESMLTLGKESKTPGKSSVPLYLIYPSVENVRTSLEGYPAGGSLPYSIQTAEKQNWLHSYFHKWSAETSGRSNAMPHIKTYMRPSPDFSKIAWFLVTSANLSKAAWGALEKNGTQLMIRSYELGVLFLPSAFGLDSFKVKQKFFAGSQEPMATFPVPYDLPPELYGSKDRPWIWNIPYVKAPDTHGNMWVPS

The experiment addresses Tyrosyl-DNA phosphodiesterase 1 (Homo sapiens) (UniProt Q9NUW8). The experiment can be described thus: Confirmation Assay for Inhibitors of Tyrosyl-DNA Phosphodiesterase (TDP1) (AID 489007). Also: nearly all actives have a fitted effect of over 40% in size. The conditions noted are these: recombinant human TDP1 enzymatic activity, dose-response. The gist of the method:
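Loss of AlphaScreen signal reports Tdp1 cleavage of a dual-labelled DNA substrate. Conditions: 1 nM E. coli-derived enzyme, 15 nM substrate, 15 min compound preincubation, 5 min reaction, 10 min bead incubation, all at room temperature.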
Regarding `COc1ccc(N2Cc3cccc(C(=O)O)c3C2=O)cc1`, the Potency was 2.51 µM (active).

Regarding `Cc1ccc(S(=O)(=O)N2CCCCC2)cc1C(=O)Nc1ccc(S(=O)(=O)Nc2ncccn2)cc1`, the Potency is 14.1 µM (active).

As for `O=C(COc1ccc2oc(-c3ccccc3)cc(=O)c2c1)NCc1ccco1`, the Potency was 44.7 µM (active).

Turning to `C=CCc1cccc2cc(C(=O)Nc3ccc(S(=O)(=O)Nc4nnc(CC)s4)cc3)c(=O)oc12`, the Potency is 15.8 µM (active).

Turning to `Fc1ccc(C2CC(c3cccs3)=NN2c2ccccc2)cc1` (stereo not given), the Potency was 15.8 µM (active).

Take `CCCCC[C@H](O)/C=C/[C@@H]1[C@@H](C/C=C\CCCC(=O)OC)[C@@H](O)C[C@H]1O`: the Potency is 25.1 µM (active).

As for `O=C(CSc1nnc(SCc2ccc(Cl)cc2)s1)N/N=C/c1c[nH]c2ccccc12`, the Potency was 5.01 µM (active).

Take `COc1ccc(S(=O)(=O)NCc2cccs2)cc1`: the Potency is 112 µM (active).

For `Cc1ccc(CN2C(=O)N/C(=C/c3ccc(-c4ccc(C(=O)O)cc4)o3)C2=O)cc1`, the Potency is 12.6 µM (active).

Regarding `CN(C)/C=C/C=C1C(=O)CCCC1=O`, the Potency was 89.1 µM (active).

With `O=C(/C=C/c1c(Cl)nc2ccccn12)N1CCN(c2ccc(F)cc2)CC1`, the Potency was 35.5 µM (active).

Regarding `Cc1nnc(NC(=O)CCSCCC(=O)Nc2nnc(C)s2)s1`, the Potency was 15.8 µM (active).

For `Cc1ccc2cc(C)c3nnc(SCC(=O)NCc4ccco4)n3c2c1`, the Potency was 35.5 µM (active).

For the molecule `Cc1ccc2nc(-c3ccncc3)cc(C(=O)Nc3ccc(OC(F)F)cc3)c2c1`, the Potency was 70.8 µM (active).

`Cc1cc(C=O)c(C)n1-c1cccc(C(=O)O)c1`: the Potency was 7.94 µM (active).

For the molecule `Nc1ccc(Nc2ccccc2)c(S(=O)(=O)O)c1`, the Potency was 7.94 µM (active).

In the case of `Cc1ccc(-c2nc3c(c(SCC(=O)Nc4cccc(C(=O)O)c4)n2)Cc2cccc(C)c2O3)cc1`, the Potency is 4.08 µM (active).

Take `CC(=C/C(=O)O)/C=C/c1ccc(Cl)o1`: the Potency was 39.8 µM (active).

In the case of `O=C(CSc1nc2ccccc2[nH]1)NC1CCCC1`, the Potency was 14.1 µM (active).

As for `COc1ccc2cc(C(=O)Nc3ccccc3)sc(=O)c2c1OC`, the Potency was 56.2 µM (active).

In the case of `O=c1cc(CCl)nc2sc3ccccc3n12`, the Potency was 14.1 µM (active).

Take `O=C(O)C1C2C=CC(C2)C1C(=O)NCc1cccs1` (stereo not given): the Potency was 31.6 µM (active).

Take `Nc1nonc1-c1nc2ccccc2n1CC(=O)N/N=C/c1ccc(-c2cccc(C(=O)O)c2)o1`: the Potency was 14.1 µM (active).

On to `O=C(CSc1nc(NS(=O)(=O)c2ccccc2)cc(=O)[nH]1)Nc1ccc(Cl)cc1`, for which the Potency is 22.4 µM (active).

On to `O=C(O)Cc1ccc(NC(=O)C2CC=CCC2C(=O)O)cc1` (stereo not given), for which the Potency is 14.1 µM (active).

With `O=C(O)c1ccc(-c2ccc(/C=C3\NC(=O)N(Cc4ccc(Cl)cc4)C3=O)o2)cc1`, the Potency was 14.1 µM (active).

As for `Cn1c(-n2cccc2)c(-c2c(-c3ccccc3)[nH]c3c2c(=O)[nH]c(=O)n3C)c(=O)[nH]c1=O`, the Potency was 100 µM (active).

For the molecule `Cc1ccc(C)n1-c1ccc(C(=O)O)cc1`, the Potency is 0.794 µM (active).

`Nc1ccc(N)c(C(=O)O)c1`: the Potency is 0.199 µM (active).

Take `Cc1nnc(NC(=O)CSc2ccc(-c3ccco3)nn2)s1`: the Potency was 14.1 µM (active).

On to `O=C(O)CCCN1C(=O)/C(=C\c2ccco2)SC1=S`, for which the Potency was 2.82 µM (active).

In the case of `O=C1CC(=O)N(Cc2ccco2)C(=S)N1`, the Potency was 15.8 µM (active).

`OC[C@@H]1[C@@H](c2ccccc2)C(c2cccc(Cl)c2)=NN1c1ccccc1`: the Potency is 10 µM (active).

Consider `CCN(CC)C(=O)COc1ccc2oc(-c3ccco3)cc(=O)c2c1`, for which the Potency was 112 µM (active).

Regarding `CCn1c(SCc2nc3sc(C(=O)O)c(C)c3c(=O)[nH]2)nc2ccccc21`, the Potency is 3.16 µM (active).

With `O=c1c2nc(Br)n([C@@H]3O[C@@H]4CO[P@@](O)(=S)O[C@H]4[C@H]3O)c2nc2[nH]c(-c3ccccc3)cn12`, the Potency was 12.6 µM (active).

Regarding `O=C(O)C1C2C=CC(CC2)C1C(=O)O` (stereo not given), the Potency is 7.94 µM (active).

On to `CC(=O)c1ccc(NC(=O)c2noc3c2CCC3)cc1`, for which the Potency was 50.1 µM (active).

Consider `Cc1ccc(Oc2cc(-n3nc(C)cc3C)ncn2)cc1`, for which the Potency is 112 µM (active).

As for `Cc1nn(Cc2ccc(F)cc2)c(C)c1NC(=O)c1cc2ncc(Br)cn2n1`, the Potency is 44.7 µM (active).
